Experiments:
Experiment in all cases: log2 ratio of Biotin-Ahx-Ub-VS probe labelling (compound/DMSO); higher = less target engagement, active = hit call of the paper (q ≤ 0.05, log2 ratio ≤ -1)
Conditions in all cases: treatment time: 3 h
[1] = compound: ClCC(=O)N[C@H]1CCCc2ccccc12
In short: (§1)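 HEK293T lysate (495 µg per sample, in Tris/CHAPS/IGEPAL buffer with protease inhibitors) was treated in triplicate with compound over a concentration series or DMSO for 3 h, then with Biotin-Ahx-Ub-VS (0.5 µM final) for 1 h. Labelled DUBs were NeutrAvidin-enriched, digested with LysC and trypsin, and run by diaPASEF LC-MS/MS. Spectronaut label-free protein quantities were global-median-normalised. Values are average log2 ratios compound/DMSO from an unpaired t-test, using proteins with ≥2 unique peptides.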

[2] = compound: CCC1N(CCc2cc(OC)c(Cl)cc12)C(=O)CCl
In short: (§2)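 HEK293T lysate (495 µg per sample, in Tris/CHAPS/IGEPAL buffer with protease inhibitors) was exposed in triplicate to compound at 50 or 200 µM, or to DMSO, for 3 h, then to Biotin-Ahx-Ub-VS (0.5 µM final) for 1 h. The labelled DUBs were enriched on NeutrAvidin, digested with LysC and trypsin, and analysed by diaPASEF LC-MS/MS. Average base-two log ratios of compound over DMSO came from median-normalised label-free quantities by unpaired t-test. Only proteins with at least 2 unique peptides were used.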

[3] = compound: CCCC1N(CCc2cc(OC)c(OC)cc12)C(=O)CCl
In short: as §2

[4] = compound: CCC1N(CCc2sccc12)C(=O)CCl
In short: as §2

[5] = compound: CN1c2ccccc2C(CS1(=O)=O)NC(=O)CCl
In short: as §2

[6] = compound: Cl.ClCC(=O)N1CCc2ncncc2C1
In short: as §2

[7] = compound: Cl.Cn1ncc2C(CCCc12)NC(=O)CCl
In short: as §2

[8] = compound: ClCC(=O)NC1CCOc2ccccc12
In short: as §2

[9] = compound: ClCC(=O)NC1CCCc2ccccc12
In short: as §1

[10] = compound: ClCC(=O)N[C@@H]1CCCc2ccccc12
In short: as §1

Measured: log2 ratio of Biotin-Ahx-Ub-VS probe labelling

USP10 (UniProt Q14694)
Sequence of UniProt Q14694 (Q14694 whole entry): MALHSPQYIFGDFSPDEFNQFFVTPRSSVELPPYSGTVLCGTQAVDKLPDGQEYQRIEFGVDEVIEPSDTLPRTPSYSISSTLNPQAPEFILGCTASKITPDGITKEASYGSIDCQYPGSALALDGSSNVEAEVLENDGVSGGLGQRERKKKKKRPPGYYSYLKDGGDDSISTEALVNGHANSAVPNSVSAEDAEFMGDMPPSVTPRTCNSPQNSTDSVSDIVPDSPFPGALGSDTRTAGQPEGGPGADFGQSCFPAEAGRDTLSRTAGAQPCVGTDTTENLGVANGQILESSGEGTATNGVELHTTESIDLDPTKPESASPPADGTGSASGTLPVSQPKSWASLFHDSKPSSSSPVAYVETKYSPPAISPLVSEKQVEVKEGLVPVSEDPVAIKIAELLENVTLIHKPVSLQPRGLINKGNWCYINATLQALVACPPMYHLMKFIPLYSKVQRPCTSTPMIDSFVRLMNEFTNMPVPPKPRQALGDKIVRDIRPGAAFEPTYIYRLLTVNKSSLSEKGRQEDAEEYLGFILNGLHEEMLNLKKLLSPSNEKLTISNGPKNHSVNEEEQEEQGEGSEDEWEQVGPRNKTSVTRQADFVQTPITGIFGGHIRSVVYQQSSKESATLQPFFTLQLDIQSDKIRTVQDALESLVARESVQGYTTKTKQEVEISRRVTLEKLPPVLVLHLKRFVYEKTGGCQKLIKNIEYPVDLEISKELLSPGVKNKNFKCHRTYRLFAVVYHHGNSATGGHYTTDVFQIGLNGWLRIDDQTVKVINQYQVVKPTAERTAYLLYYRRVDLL
inactive: [1]; compound concentration: 3.13uM -0.0618 | [1]; compound concentration: 6.25uM -0.0539 | [1]; compound concentration: 12.5uM 0.0103 | [1]; compound concentration: 25uM -0.0249 | [1]; compound concentration: 50uM -0.0723 | [1]; compound concentration: 100uM 0.0262 | [1]; compound concentration: 200uM -0.109 | [2]; compound concentration: 50uM -0.0451 | [2]; compound concentration: 200uM -0.029 | [3]; compound concentration: 50uM -0.317 | [3]; compound concentration: 200uM -0.194

MINDY4 (UniProt Q4G0A6)
Sequence of UniProt Q4G0A6 (Q4G0A6 whole entry): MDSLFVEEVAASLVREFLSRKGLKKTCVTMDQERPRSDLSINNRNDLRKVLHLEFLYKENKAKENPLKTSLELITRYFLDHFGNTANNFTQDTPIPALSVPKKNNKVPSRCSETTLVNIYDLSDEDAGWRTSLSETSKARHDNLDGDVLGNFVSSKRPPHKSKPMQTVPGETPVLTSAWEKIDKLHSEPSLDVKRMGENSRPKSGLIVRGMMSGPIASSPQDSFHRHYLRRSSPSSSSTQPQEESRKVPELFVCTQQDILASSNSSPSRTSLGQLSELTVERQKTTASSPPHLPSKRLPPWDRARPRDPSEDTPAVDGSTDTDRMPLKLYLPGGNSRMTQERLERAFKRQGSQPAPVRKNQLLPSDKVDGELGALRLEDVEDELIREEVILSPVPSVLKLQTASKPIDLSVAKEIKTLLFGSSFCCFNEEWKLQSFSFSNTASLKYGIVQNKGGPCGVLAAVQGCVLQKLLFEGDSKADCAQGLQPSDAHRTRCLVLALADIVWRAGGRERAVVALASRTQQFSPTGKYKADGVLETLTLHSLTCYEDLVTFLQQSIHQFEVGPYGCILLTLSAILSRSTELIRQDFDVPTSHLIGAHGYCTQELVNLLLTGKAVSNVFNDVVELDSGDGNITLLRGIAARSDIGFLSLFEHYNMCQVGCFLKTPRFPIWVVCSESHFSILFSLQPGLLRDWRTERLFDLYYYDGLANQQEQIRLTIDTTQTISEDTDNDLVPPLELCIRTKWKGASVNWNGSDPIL
inactive: [4]; compound concentration: 50uM -0.62 | [4]; compound concentration: 200uM 0.797 | [5]; compound concentration: 200uM 0.688 | [6]; compound concentration: 50uM 0.73 | [6]; compound concentration: 200uM -0.108 | [7]; compound concentration: 50uM 0.308 | [7]; compound concentration: 200uM 0.136 | [8]; compound concentration: 50uM 0.825 | [8]; compound concentration: 200uM 0.522 | [10]; compound concentration: 0.78uM -0.837 | [10]; compound concentration: 12.5uM -0.893 | [2]; compound concentration: 50uM 0.0614 | [2]; compound concentration: 200uM -0.042 | [3]; compound concentration: 50uM 0.725 | [3]; compound concentration: 200uM -0.113
active: [5]; compound concentration: 50uM -4.18 | [9]; compound concentration: 0.78uM -2.83 | [9]; compound concentration: 1.56uM -3.43 | [9]; compound concentration: 3.13uM -2.24 | [9]; compound concentration: 6.25uM -2.62 | [9]; compound concentration: 12.5uM -1.89 | [9]; compound concentration: 25uM -2.3 | [9]; compound concentration: 50uM -2.78 | [9]; compound concentration: 100uM -2.85 | [9]; compound concentration: 200uM -2.45 | [10]; compound concentration: 1.56uM -1.89 | [10]; compound concentration: 3.13uM -2.16 | [10]; compound concentration: 6.25uM -1.61 | [10]; compound concentration: 25uM -2.02 | [10]; compound concentration: 50uM -1.96 | [10]; compound concentration: 100uM -1.48 | [10]; compound concentration: 200uM -1.33 | [1]; compound concentration: 0.78uM -2.37 | [1]; compound concentration: 1.56uM -1.3 | [1]; compound concentration: 3.13uM -1.21 | [1]; compound concentration: 6.25uM -3.95 | [1]; compound concentration: 12.5uM -1.25 | [1]; compound concentration: 25uM -1.1 | [1]; compound concentration: 50uM -1.99 | [1]; compound concentration: 100uM -1.91 | [1]; compound concentration: 200uM -2.54

— the supplement of paper PMC11732987, “Enantioselective OTUD7B fragment discovery through chemoproteomics screening and high-throughput optimisation” (Communications Chemistry, 2025)
